From PubChem
In the library only some 2.1% were active in any assay of this set; here they are far more common.
HIF-2a block = HIF-2a reporter inhibitors, primary screen, luminescence, 786-0 RCC cells | 0.72% of 360,000 active | AID 624352, 2012 | 786-0 RCC cells HIF-2a reporter, luciferase luminescence, overnight | inhibition, % at 18.8 µM;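 active = inhibition of the luminescence signal of 40% or more relative to plate controls, in a single-dose primary screen at 18.75 µM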
PAX8 inh HTS = inhibitors of PAX8-driven TPO luciferase reporter, primary screen, RMG-I cells, single concentration; SteadyGlo, 24 h; inhibition, % at 12.6 µM; 1.2% of 360,000 active; AID 652154, 2013;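 active = mean replicate inhibition at least 60% with every replicate also reaching 60%; inconclusive = only one of the two criteria is met; inactive = mean below 60% and not all replicates reaching 60%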;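 also: luciferase light reporting Pax8 driven TPO promoter activity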
EWS-Fli block = EWS/Fli-driven NR0B1 reporter inhibitors, primary screen, A673 cells, NR0B1 luciferase, luminescence, MLPCN library; viability-normalised; inhibition, % at 12.6 µM; 0.67% of 350,000 active; AID 651661, 2012;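 active = mean inhibition of at least 50% after viability correction, with every replicate also passing that limit; inconclusive = mean reaches 50% but only one of two replicates passes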;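 also: firefly luciferase signal divided by Alamar Blue viability fluorescence both relative to DMSO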
KKLEB tox = cytotoxicity in KKLEB CF airway cells, primary screen, cytotoxicity control for CF NF-kB inhibitor project, cell-based, uHTS, fluorescence assay plates. KKLEB CF airway cells viability, ATPlite luminescence, overnight; stronger effect = lower value; cells stimulated with P. aeruginosa culture filtrate. activity change (cytotoxicity), % at 5 µM. 0.36% of 360,000 active. AID 602141, 2011;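 active = corrected activity change at or below -50% at 5 µM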
CF NFkB block = inhibitors of PAF-induced NF-kB signaling, primary screen, cell-based, GFP fluorescence, uHTS; KKLEB NF-kB-GFP reporter, GFP fluorescence overnight; inhibition, % at 5 µM; 0.86% of 360,000 active;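 active = at least 50% inhibition at 5 µM, scaled per plate between neutral and stimulator controls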;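 also: PAF is a Pseudomonas aeruginosa culture filtrate used as stimulus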
Hits are given with their value; n = inactive; u = inconclusive; x = not tested or not shown; ! = a repeat was not active.

SMILES | HIF-2a block | PAX8 inh HTS | EWS-Fli block | KKLEB tox | CF NFkB block
Cc1cc(N/N=C/c2ccc(O)c(C)c2O)nc(-c2ccccc2O)n1 | n | 97.2 | x | -102.5 | 103.8
C[C@H]1CN([C@@H](C)CO)C(=O)c2cccc(NC(=O)C3CCCCC3)c2O[C@H]1CN(C)S(=O)(=O)c1ccc(F)cc1 | x | x | n | x | x
C[C@@H]1CN([C@@H](C)CO)C(=O)c2cc(NC(=O)Nc3ccc4c(c3)OCO4)ccc2O[C@@H]1CN(C)C(=O)Nc1ccc(C(F)(F)F)cc1 | x | 77 | n | x | x
Cc1noc(C)c1NC(=O)N(C)C[C@H]1Oc2ccc(NS(C)(=O)=O)cc2C(=O)N([C@H](C)CO)C[C@@H]1C | x | x | n | x | x
O=S(=O)(c1ccc(-c2ccccc2)cc1)N1C[C@@H]2N[C@H](C1)C2c1ccc(-c2ccccc2)cc1 (stereo partly specified) | x | n | n | x | x
C[C@H](O)C#Cc1cnc2c(c1)C(=O)N([C@H](C)CO)C[C@H](C)[C@H](CN(C)Cc1ccc(-c3ccccc3)cc1)O2 | x | 87 | n | x | x
CN(C)CC(=O)N1[C@@H]2c3ccc(-c4ccc(F)cc4)c(=O)n3C[C@@H]2[C@@H](CO)[C@@H]1C(=O)NC1CCC1 | x | x | n | x | x
O=C(NCC[C@H]1CC[C@@H](NS(=O)(=O)c2cccc(F)c2)[C@@H](CO)O1)Nc1cc(F)ccc1F | x | n | n | x | x
O=C(c1ccccc1)c1coc2c1C(=O)c1ccccc1C2=O | n | n | n | n | 52
O=C(CCl)Nc1cc(-c2ccccc2)nn1-c1ccccc1 | n | x | x | -54 | n
CN(C)C(=O)c1cccc(-c2ccc3c(c2)[C@H]2[C@H](CCN2C(=O)Cc2ccccn2)[C@H](CO)N3C)c1 | x | n | n | x | x
CCCC(=O)Nc1ccc2c(c1)C(=O)N(C)C[C@H](OC)[C@@H](C)CN(C(=O)c1cccnc1)[C@@H](C)CO2 | x | n | n | x | x
CNC[C@@H]1Oc2ccc(NC(=O)CCCN(C)C)cc2CC(=O)N([C@@H](C)CO)C[C@H]1C | x | n | n | x | x
O=C(Nc1ccccn1)c1ccc(C(=O)c2ccccc2)cc1 | n | n | n | n | n
CCc1nn(C(C)C(=O)N2CCN(c3ccc(OC)cc3)CC2)c(=O)c2cc3occc3n12 (stereo unspecified) | n | n | 55 | n | n
C[C@@H]1CN([C@@H](C)CO)C(=O)c2cc(NC(=O)c3ccncc3)ccc2O[C@H]1CN(C)Cc1ccc(Cl)c(Cl)c1 | x | n | x | x | x
CCCNC(=O)N1CC2(C1)CN(C(=O)c1cccnc1)[C@H](CO)c1[nH]c3cc(OC)ccc3c12 | x | x | n | x | x
CC1CCCN(c2ncnc3c2cnn3-c2ccccc2)C1 (stereo unspecified) | n | n | 69 | -54 | n
Cc1noc(C)c1NC(=O)N(C)C[C@@H]1OCCCC[C@H](C)Oc2ccc(NC(=O)CCC(F)(F)F)cc2C(=O)N([C@H](C)CO)C[C@@H]1C | x | n | n | x | x
C/C=C/c1cnc2c(c1)C(=O)N([C@H](C)CO)C[C@H](C)[C@H](CN(C)C(=O)C1CC1)O2 | x | x | n | x | x
CCC(C)[C@@H](NC(=O)OC(C)(C)C)c1nnc(S(=O)(=O)Cc2cccc(C)c2)o1 (stereo partly specified) | n | x | x | n | 82.2
C[C@@H]1CN([C@H](C)CO)C(=O)c2cc(/C=C/c3ccccc3)cnc2O[C@H]1CN(C)C(=O)Nc1ccc(C(F)(F)F)cc1 | x | x | n | x | x
COc1ccc(S(=O)(=O)N(C)C[C@H]2Oc3ccc(NS(=O)(=O)c4c(C)noc4C)cc3CC(=O)N([C@@H](C)CO)C[C@@H]2C)cc1 | x | n | n | x | x
COCCNC(=O)[C@@H]1[C@@H](CO)[C@@H]2Cn3c(ccc(-c4ccccc4)c3=O)[C@H]1N2C(=O)NC(C)C | x | n | n | x | x
N#C/C(=N\Nc1ccc(S(=O)(=O)N2CCc3ccccc32)cc1)C(N)=S | n | n | n | n | 58.2
SMILES | HIF-2a block | PAX8 inh HTS | EWS-Fli block | KKLEB tox | CF NFkB block
O=C(COC(=O)/C(=C/c1cccs1)c1cccs1)NC(c1ccccc1)c1ccccc1 | n | 93 | x | n | n
O=C(C[n+]1cc(-c2ccc(Cl)cc2)n2c1CCCCC2)c1ccccc1 | n | 92.6 | n | n | n
COc1ccc([Si](C)(C)[C@@H]2[C@@H](CCO)O[C@]3(C(=O)N(Cc4cccc(N5CCOC5=O)c4)c4ccccc43)[C@H]2C)cc1 | x | 102 | n | x | x
COc1ccc2c3c(n(C)c2c1)[C@H](CO)N(C(=O)c1ccc(F)cc1)CC31CCN(CC2CCOCC2)CC1 | x | x | n | x | x
Cc1cc(NC(=O)CCS(=O)(=O)c2nc(-c3ccccc3)cc(C(F)(F)F)n2)no1 | 65 | x | x | n | 76
CN1C(=O)c2cc(NC(=O)C3CCC3)ccc2OC[C@H]2O[C@H](CC(=O)NCc3ccccc3F)CC[C@@H]21 | x | n | n | x | x
Cc1ccc(-c2cc3onc(-c4ccccc4)c3c(=O)n2C)cc1 | n | n | 80 | n | n
Cc1ccc(-c2cc(C(=O)N/N=C/C(Br)=C/c3ccccc3)n[nH]2)o1 | n | 74 | n | n | n
COc1ccccc1C#Cc1ccc([C@H]2[C@H](CO)N3CCCCN(C(=O)C4CCCC4)C[C@@H]23)cc1 | x | n | n | x | x
C[C@@H]1CN([C@H](C)CO)S(=O)(=O)c2ccc(C#CC3CCCC3)cc2O[C@H]1CN(C)C(=O)Cc1ccccc1 | n | 67! | n | n | n
C=CC[n+]1c(-c2ccc(Cl)cc2Cl)csc1Nc1ccc(NC(C)=O)cc1 | 94.7 | n | n | n | n
Cn1c(=O)c(C(=O)NNC(=O)c2ccccc2F)c(O)c2ccccc21 | n | n | n | n | n
CCOC(=O)c1cc(OC(=O)c2ccccc2OC)n(-c2ccccc2)n1 | n | x | x | n | n
C[C@H]1CN([C@@H](C)CO)S(=O)(=O)c2ccc(C#Cc3ccc(F)cc3)cc2O[C@H]1CN(C)C(=O)NC1CCCCC1 | x | 78 | n | x | x
O=C(C[C@@H]1C=C[C@@H](NS(=O)(=O)c2ccccc2)[C@H](CO)O1)N1CCC(Cc2ccccc2)CC1 | x | n | n | x | x
C/C(=C/c1ccccc1)C(=O)N1CCC(C)CC1 | n | n | n | n | n
CC(C)CC#Cc1cnc2c(c1)C(=O)N([C@@H](C)CO)C[C@H](C)[C@@H](CN(C)C(=O)c1ccccc1F)O2 | x | x | n | x | x
CC(C)NC(=O)Nc1ccc2c(c1)C(=O)N([C@H](C)CO)C[C@@H](C)[C@H](CN(C)C(=O)Nc1ccc(C(F)(F)F)cc1)OCCCC[C@@H](C)O2 | x | 68 | n | x | x
NC(=S)NN=Cc1cc(-c2cccc(N)c2)ccn1 | n | 94.1 | n | n | n
CCCC#Cc1ccc([C@@H]2[C@@H](C#N)N(C(=O)C3CCCCC3)[C@H]2CO)cc1 | x | 82.5 | n | x | x
CCC(=O)[C@@]1(C)[C@H](C)C[C@H]2[C@@H]3CCC4=CC(=O)C=C[C@]4(C)[C@H]3[C@@H](O)C[C@@]21C | n | n | n | n | 72
